In PubChem BioAssay AID1159580 (chemical genetic matrix, 2015):
Where “and” joins values, the source holds several entries; their conditions need not be identical. Equal entries are not always repeated. Out of some 5,500 compounds screened, about 2,000 (36%) were called active. Inconclusive results (about 18%) are left out. Cut-off read from the data, not from the text of the source: active = normalized growth mostly below about 0.91 (no sharp cut-off); inconclusive = no clear call, values can overlap the other calls; inactive = mostly above about 0.92. The list shows a part of the results.

Assay: chemical genetic growth profiling, strain panel (AID 1159580);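 note: tested at 20 µM; growth read once vehicle control cultures reached saturation at 30 °C; 1 = growth at the plate median or of vehicle wells; lower values mean less growth of the strain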
Conditions: S. cerevisiae deletion strains, growth OD

Measured: normalized growth

Cc1nnc(NS(=O)(=O)c2ccc(N)cc2)s1
inactive: locus YAL021C, strain ccr4, hits give low values 0.982 | locus YAL026C, strain drs2, hits give low values 1.01 | locus YAL030W, strain snc1, hits give low values 0.986 | locus YBL061C, strain skt5, hits give low values 0.989 | locus YBR009C, strain hhf1, hits give low values 1.01 | locus YBR021W, strain FUR4, hits give low values 1.02 | locus YBR023C, strain chs3, hits give low values 1.02 | locus YBR171W, strain sec66, hits give low values 1 | locus YBR229C, strain ROT2, hits give low values 1 | locus YBR231C, strain swc5, hits give low values 0.99 | locus YBR279W, strain paf1, hits give low values 1 | locus YCL011C, strain gbp2, hits give low values 1.02 | locus YCL016C, strain dcc1, hits give low values 1 | locus YCL029C, strain bik1, hits give low values 0.992 | locus YCL061C, strain MRC1, hits give low values 1.01 | locus YCL069W, strain vba3, hits give low values 0.997 | locus YCR088W, strain abp1, hits give low values 1 | locus YDL005C, strain med2, hits give low values 1.02 | locus YDL035C, strain GPR1, hits give low values 1.02 | locus YDL040C, strain nat1, hits give low values 1.01 | locus YDL074C, strain BRE1, hits give low values 1.05 | locus YDL101C, strain DUN1, hits give low values 1 | locus YDL134C, strain PPH21, hits give low values 1.02 | locus YDL185W, strain tfp1, hits give low values 1 | locus YDL192W, strain arf1, hits give low values 1.01 | locus YDR001C, strain nth1, hits give low values 1.01 | locus YDR069C, strain doa4, hits give low values 0.992 | locus YDR101C, strain arx1, hits give low values 0.995 | locus YDR137W, strain rgp1, hits give low values 1.01 | locus YDR159W, strain sac3, hits give low values 0.979 | locus YDR162C, strain NBP2, hits give low values 1.03 | locus YDR195W, strain ref2 0.947 | locus YDR297W, strain sur2, hits give low values 1 | locus YDR318W, strain mcm21, hits give low values 1.02 | locus YDR334W, strain swr1, hits give low values 0.987 | locus YDR335W, strain msn5, hits give low values 0.999 | locus YDR388W, hits give low values 0.993 | locus YDR392W, strain spt3, hits give low values 1.04 | locus YDR502C, strain sam2, hits give low values 1.02 | locus YEL003W, strain gim4, hits give low values 1 | locus YEL037C, strain rad23, hits give low values 0.972 | locus YEL061C, strain CIN8 (second series), hits give low values 1.01 | locus YEL061C, strain CIN8, hits give low values 1.01 | locus YER015W, strain faa2, hits give low values 1 | locus YER016W, strain bim1, hits give low values 0.994 | locus YER110C, hits give low values 0.984 | locus YER111C, strain swi4, hits give low values 0.999 | locus YER155C, strain BEM2 (second series), hits give low values 0.99 | locus YER155C, strain BEM2, hits give low values 1 | locus YER167W, strain BCK2, hits give low values 1.01 | locus YFR010W, strain ubp6, hits give low values 1 | locus YGL078C, strain dbp3, hits give low values 1 | locus YGL086W, strain mad1, hits give low values 1 | locus YGL167C, strain pmr1, hits give low values 1 | locus YGL173C, strain kem1, hits give low values 0.985 | locus YGL227W, strain vid30, hits give low values 1.01 | locus YGL240W, strain doc1, hits give low values 1.02 | locus YGL248W, strain PDE1, hits give low values 1 | locus YGL253W, strain hxk2, hits give low values 1.01 | locus YGR135W, strain pre9, hits give low values 1 | locus YGR252W, strain gcn5, hits give low values 1.13 | locus YHR013C, strain ard1, hits give low values 0.998 | locus YHR027C, strain rpn1, hits give low values 1 | locus YHR030C, strain SLT2, hits give low values 1.01 and 0.969 | locus YHR079C, strain IRE1 (second series), hits give low values 0.96 | locus YHR079C, strain IRE1, hits give low values 0.971 | locus YHR094C, strain hxt1, hits give low values 0.981 | locus YHR129C, strain ARP1, hits give low values 1 | locus YHR142W, strain chs7, hits give low values 1.02 | locus YHR200W, strain rpn10, hits give low values 1.01 | locus YIL066C, strain RNR3, hits give low values 0.992 | locus YIL073C, strain SPO22, hits give low values 1.06 | locus YIL125W, strain kgd1, hits give low values 1.01 | locus YIR030C, strain dcg1, hits give low values 0.991 | locus YJL092W, strain hpr5, hits give low values 1 | locus YJL095W, strain BCK1 (second series), hits give low values 0.988 | locus YJL095W, strain BCK1, hits give low values 1.02 and 0.974 | locus YJL115W, strain asf1, hits give low values 1.01 | locus YJL129C, strain trk1, hits give low values 0.997 | locus YJL134W, strain LCB3, hits give low values 1.01 | locus YJL154C, strain vps35, hits give low values 1.01 | locus YJL164C, strain tpk1, hits give low values 1.01 | locus YJL166W, strain qcr8, hits give low values 1 | locus YJL168C, strain set2, hits give low values 0.988 | locus YJL187C, strain SWE1 (second series), hits give low values 1.01 | locus YJL187C, strain SWE1, hits give low values 1 | locus YJR043C, strain POL32, hits give low values 1.03 | locus YJR066W, strain TOR1, hits give low values 0.925 | locus YJR075W, strain HOC1, hits give low values 1.01
